Positions count from the first letter of the chain named. Numbers in names are those of the source.
B1: 60 (nucleosome)
DNA 1: ATCCTGGAGAATCCCGGTGCCGAGGCCGCTCAATTGGTCGTAGACAGCTCTAGCACCGCTTATCAAGGCCAACGCGCTGTCCCCCGCGTTTTAACCGCCAAGGGGATTACTCCCTAGTCTCCAGGCACGTGTCAGATATATACATCCTGTGAT
DNA 2: ATCACAGGATGTATATATCTGACACGTGCCTGGAGACTAGGGAGTAATCCCCTTGGCGGTTAAAACGCGGGGGACAGCGCGTTGGCCTTGATAAGCGGTGCTAGAGCTGTCTACGACCAATTGAGCGGCCTCGGCACCGGGATTCTCCAGGAT
modifications: reconstituted with mouse histones H2A, H2B, H3.3 and H4
B2: 53 (nucleosome)
DNA 1: ATCCTGGAGAATCCCGGTGCCGAGGCCGCTCAATTGGTCGTAGACAGCTCTAGCATCAAGGCCACGCACGTACGCGCTGTCCCCCGCGTTTTAACCGCCAAGGGGATTACTCCCTAGTCTCCAGGCACGTGTCAGATATATACATCCTGTGAT
DNA 2: ATCACAGGATGTATATATCTGACACGTGCCTGGAGACTAGGGAGTAATCCCCTTGGCGGTTAAAACGCGGGGGACAGCGCGTACGTGCGTGGCCTTGATGCTAGAGCTGTCTACGACCAATTGAGCGGCCTCGGCACCGGGATTCTCCAGGAT
modifications: reconstituted with mouse histones H2A, H2B, H3.3 and H4
B3: 59 (nucleosome)
DNA 1: B1 DNA 1 with A62T, T63C, C64A, A66G, G68C, C70A, A71T
DNA 2: B1 DNA 2 with T83A, G84T, C86G, T88C, G90T, A91G, T92A
modifications: reconstituted with mouse histones H2A, H2B, H3.3 and H4
B4: 54 (nucleosome)
DNA 1: B2 DNA 1 with T56C, C57T, A58C, G60A, C62G, A64C, C65A
DNA 2: B2 DNA 2 with G89T, T90G, G92C, C94T, T96G, G97A, A98G
modifications: reconstituted with mouse histones H2A, H2B, H3.3 and H4
B5: 56 (nucleosome)
DNA 1: B2 DNA 1 with T56C, A58G, A59T, G60C, G61A, C62A, C63G, A64G, G66C, C67A
DNA 2: B2 DNA 2 with G87T, C88G, T90C, G91C, G92T, C93T, C94G, T95A, T96C, A98G
modifications: reconstituted with mouse histones H2A, H2B, H3.3 and H4
B6: 55 (nucleosome)
DNA 1: B2 DNA 1 with T56C, A58T, A59C, G60A, G61A, C62G, C63G, A64C, G66A
DNA 2: B2 DNA 2 with C88T, T90G, G91C, G92C, C93T, C94T, T95G, T96A, A98G
modifications: reconstituted with mouse histones H2A, H2B, H3.3 and H4
B7: 58 (nucleosome)
DNA 1: B2 DNA 1 with T56C, A58G, A59C, G60T, G61T, C63A, C65G, A68C, C69A
DNA 2: B2 DNA 2 with G85T, T86G, G89C, G91T, C93A, C94A, T95G, T96C, A98G
modifications: reconstituted with mouse histones H2A, H2B, H3.3 and H4
B8: 57 (nucleosome)
DNA 1: B1 DNA 1 with T61C, T63A, C64G, A65G, A66C, G67C, G68A, C70G, A71T
DNA 2: B1 DNA 2 with T83A, G84C, C86T, C87G, T88G, T89C, G90C, A91T, A93G
modifications: reconstituted with mouse histones H2A, H2B, H3.3 and H4

What follows are binders tested against NR5A2 wild type;histone octamer (Homo sapiens;, UniProt O00482;C0HKE1;Q6ZWY9;P84244;P62806 1-541;2-130;2-126;2-136;2-103, |) (assay: SeEN-seq (EMSA of nucleosome library followed by sequencing); 0.8 uM human NR5A2; 20 mM Tris-HCl pH 7.5, 120 mM NaCl, 1 mM MgCl2, 10 uM ZnCl2, 1 mM DTT, 100 ug/ml BSA, room temperature, 30 min; 0.1 uM nucleosome library; high values mean tight binding).
With B1 the binding signal was 0.819 log2 enrichment (bound/unbound, relative to Widom 601).
With B2 the binding signal was 1.03 log2 enrichment (bound/unbound, relative to Widom 601).
For B3, the binding signal was 0.92 log2 enrichment (bound/unbound, relative to Widom 601).
B4 was tested, and the binding signal was 0.993 log2 enrichment (bound/unbound, relative to Widom 601).
With B5 the binding signal was 0.684 log2 enrichment (bound/unbound, relative to Widom 601).
For B6, the binding signal was 1.2 log2 enrichment (bound/unbound, relative to Widom 601).
In the case of B7, the binding signal is reported as 0.651 log2 enrichment (bound/unbound, relative to Widom 601).
B8 was tested, and the binding signal was 0.552 log2 enrichment (bound/unbound, relative to Widom 601).

What follows are binders tested against mouse Nr5a2 wild type;histone octamer (Mus musculus;, UniProt P45448;C0HKE1;Q6ZWY9;P84244;P62806 1-560;2-130;2-126;2-136;2-103, |) (assay: SeEN-seq (EMSA of nucleosome library followed by sequencing); 1.2 uM mouse Nr5a2; 20 mM Tris-HCl pH 7.5, 120 mM NaCl, 1 mM MgCl2, 10 uM ZnCl2, 1 mM DTT, 100 ug/ml BSA, room temperature, 30 min; 0.1 uM nucleosome library; high values mean tight binding).
For B1, the binding signal was 0.573 log2 enrichment (bound/unbound, relative to Widom 601).
B2 was tested, and the binding signal was 1.17 log2 enrichment (bound/unbound, relative to Widom 601).
For B3, the binding signal was 0.823 log2 enrichment (bound/unbound, relative to Widom 601).
B4 was tested, and the binding signal was 1 log2 enrichment (bound/unbound, relative to Widom 601).
B5 was tested, and the binding signal was 0.45 log2 enrichment (bound/unbound, relative to Widom 601).
In the case of B6, the binding signal is reported as 0.957 log2 enrichment (bound/unbound, relative to Widom 601).
B7 was tested, and the binding signal was 0.747 log2 enrichment (bound/unbound, relative to Widom 601).
In the case of B8, the binding signal is reported as 0.504 log2 enrichment (bound/unbound, relative to Widom 601).

From PMC11102866, “Nucleosome-bound NR5A2 structure reveals pioneer factor mechanism by DNA minor groove anchor competition”
